Bioassay records: PubChem, National Center for Advancing Translational Sciences (NCATS)
Only some compounds are listed: those with a hit (about 3.2% of all), similar ones and a draw of the others.
p53null 39C kill: selectivity test: cytotoxicity in p53 null cells, nonpermissive temperature | H1299 p53-null (neo) cells, 39C, ATPlite viability, 24 h | Potency, µM (titrated, usually from 46.1 µM), inactives show top-dose activity, negative = cell killing, usual class: cytotoxic | 55,000 compounds, 0.97% hits | AID 904;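 also: potency is read from the fitted curve at half-maximal effect; 0% = DMSO only and -100% = full killing by 100 µM tamoxifen; nearly all actives have a fitted effect of over 50% in size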
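ATP-luminescence viability readout (ATPlite, 20 min RT) after 24 hr compound treatment at 39C of H1299-neo or H1299-p53A138V cells; titration up to 46 uM; normalized to DMSO and 100 uM tamoxifen; Hill-fit AC50.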
pS6 MEF inh: reduces mTORC1 signaling in Tsc2 and p53 null MEF cells; AID 493208; 44,000 compounds, 0.78% hits; Potency, µM (top dose mostly 38.3 µM), without a hit: at the top dose activity change, negative = inhibition, actives largely listed as inhibitors; Tsc2-/- p53-/- MEF, phospho-rpS6 immunofluorescence/PI, 24 h;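 also: potency is read from the fitted curve at half-maximal effect; plate controls were DMSO for no effect and rapamycin for full effect; nearly all actives have a fitted effect of over 50% in size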
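Plate MEFs (Tsc2-/-, p53-/-, empty vector) in DMEM/10% FBS; after 24 h add compound, incubate 24 h at 37 degree Celsius; fix in PFA/TX-100, block, stain phospho-rpS6 and 10 uM PI; scan at 488 nm; report % positive cells.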
PMP22 txn prim: PMP22 gene transcription modulation; 43,000 compounds, 2% hits; Potency, µM (highest dose often 57.5 µM), without a hit: top-dose activity change, negative = inhibition, usual class: inhibitors; S16 Pmp22-F2sN Schwann cells, FLuc/NLuc coincidence luminescence, 24 h; active = clear falling dose curves in both reporters; inconclusive = both reporters move, but less clearly or upward; inactive = either reporter flat; the % is the NLuc reporter signal; also: potency is read from the fitted curve at half-maximal effect; % is scaled to controls: 0 for no effect and ±100 for the full control effect
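S16(c9) Schwann cells with FLuc/NLuc coincidence reporter in the Pmp22 3' UTR; compounds pin-transferred, 24 h at 37C. Dual-luciferase read: FLuc first, then NLuc after Stop&Glo, each 10 min at room temperature.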
p53null 32C tox: kills p53 null cells at the permissive temperature; H1299-neo p53 null cells, ATP luminescence, 24 h, 32C; Potency, µM (series often up to 46.1 µM), for inactives: at the top dose activity change, negative = cytotoxicity, most hits filed as cytotoxic; 55,000 compounds, 0.62% hits;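 also: potency is read from the fitted curve at half-maximal effect; 0% = DMSO only and -100% = full killing by 100 µM tamoxifen; nearly all actives have a fitted effect of over 55% in size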
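Cells lacking p53 (H1299-neo) are plated at 600 per well and allowed to settle overnight at 37C. Test compounds (up to 46 uM) are added and held 24 hours at 32C, then ATP is quantified by luminescence.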
S16 F2sN tox: toxic to S16 Pmp22-F2sN Schwann cells | 43,000 compounds, 0.48% hits | S16 Pmp22-F2sN Schwann cells viability, CellTiter-Glo, 24 h | Potency, µM (top dose mostly 57.5 µM), without a hit: top-dose activity change, negative = cytotoxicity, hits mostly cytotoxic; also: potency is read from the fitted curve at half-maximal effect; % is scaled to controls: 0 for no effect and ±100 for the full control effect; nearly all actives have a fitted effect of over 65% in size
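Rat S16 Schwann reporter line, 24 h treatment with library compounds delivered at 23 nL per well. Cell viability by CellTiter-Glo luminescence.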
NLuc sat counter: inhibits NanoLuc at saturating substrate, PMP22 counter-screen. shares compounds with PMP22 txn prim. Secreted NLuc enzyme (filtered S16 cell medium), Nano-Glo luminescence. Potency, µM (doses to about 57.5 µM), for inactives: at the highest dose activity change, negative = inhibition, hits mostly inhibitors. 690 compounds, 4% hits. AID 1508638; also: potency is read from the fitted curve at half-maximal effect; % is scaled to controls: 0 for no effect and ±100 for the full control effect
NLuc Km counter: NanoLuc inhibition at Km substrate, PMP22 artifact check; AID 1508639; shares compounds with PMP22 txn prim; secreted NLuc enzyme, coelenterazine luminescence, Km conditions; Potency, µM (titrated, usually from 57.5 µM), for inactives: top-dose activity change, negative = inhibition, most hits filed as inhibitors; 690 compounds, 5% hits; also: potency is read from the fitted curve at half-maximal effect; % is scaled to controls: 0 for no effect and ±100 for the full control effect
FLuc counter: firefly luciferase enzyme inhibition artifact for PMP22 screen; shares compounds with PMP22 txn prim; purified P. pyralis FLuc, luminescence, 10 min; Potency, µM (series often up to 57.5 µM), inactives show top-dose activity, negative = inhibition, hits mostly inhibitors; 690 tested, under 10 active; AID 1508640; also: % of control where 0% means no effect
Target sequence (P08659 whole entry, looked up): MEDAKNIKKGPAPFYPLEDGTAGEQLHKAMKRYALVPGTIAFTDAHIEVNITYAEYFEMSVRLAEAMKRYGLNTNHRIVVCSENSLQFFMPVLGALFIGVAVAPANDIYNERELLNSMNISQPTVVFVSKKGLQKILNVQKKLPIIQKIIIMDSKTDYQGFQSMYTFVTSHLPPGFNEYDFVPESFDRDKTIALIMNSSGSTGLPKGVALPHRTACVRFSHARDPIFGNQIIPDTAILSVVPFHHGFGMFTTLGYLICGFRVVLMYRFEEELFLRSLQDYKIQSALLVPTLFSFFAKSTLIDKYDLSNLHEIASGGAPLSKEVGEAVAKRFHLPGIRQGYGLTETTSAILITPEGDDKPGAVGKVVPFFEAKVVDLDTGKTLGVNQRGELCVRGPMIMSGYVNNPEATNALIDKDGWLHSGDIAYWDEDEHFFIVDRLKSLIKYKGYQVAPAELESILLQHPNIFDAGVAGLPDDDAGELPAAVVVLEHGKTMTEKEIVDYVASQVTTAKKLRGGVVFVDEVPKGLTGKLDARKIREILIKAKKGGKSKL
S16 F2sN tox cnf: confirmation of cytotoxicity in S16 Pmp22-F2sN Schwann cells (luciferase reporters placed in the Pmp22 gene); shares compounds with PMP22 txn prim; S16 Schwann cells viability, CellTiter-Glo ATP luminescence, 24 h; Potency, µM (series often up to 57.5 µM), for inactives: at the top dose activity change, negative = viability loss, usual class: cytotoxic; 690 compounds, 7% hits; AID 1508641; also: potency is read from the fitted curve at half-maximal effect; % is scaled to controls: 0 for no effect and ±100 for the full control effect
PMP22 txn cnf: confirmation of modulators of PMP22 gene transcription in S16 cells. shares compounds with PMP22 txn prim. S16 Schwann cells Pmp22-F2sN, dual luciferase, 24 h. Potency, µM (doses to about 57.5 µM), for the others: top-dose activity change, negative = inhibition, hits mostly inhibitors. 690 compounds, 22% hits; active = clear falling dose curves in both reporters; inconclusive = both reporters move, but less clearly or upward; inactive = either reporter flat; the % is the FLuc reporter signal; also: potency is read from the fitted curve at half-maximal effect
PMP22 prot conf: confirmation of modulators of rat PMP22 protein expression. shares compounds with PMP22 txn prim. S16 Schwann cells Pmp22-HiBiT, luminescence, 48 h. Potency, µM (series often up to 27.9 µM), for inactives: top-dose activity change, negative = inhibition, hits mostly inhibitors. 95 tested, under 10 active. AID 1508647
Target sequence (P25094 whole entry, looked up): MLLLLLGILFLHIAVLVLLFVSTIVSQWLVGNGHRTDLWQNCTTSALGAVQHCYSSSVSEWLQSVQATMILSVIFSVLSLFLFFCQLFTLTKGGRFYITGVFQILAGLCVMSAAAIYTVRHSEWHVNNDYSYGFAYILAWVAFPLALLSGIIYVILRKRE
An asterisk follows results filed as active; ? = inconclusive; / = no result given; [ ] = remark or other dose. Unless noted, calls follow the shape of the dose curve; as a rule, active = well fitted curve in the direction sought with a large enough effect; inconclusive = small, poorly fitted or top-dose-only effect, or another doubt; inactive = no such curve, though single readings can be large; an effect the other way counts as inactive or inconclusive.

SMILES | p53null 39C kill | pS6 MEF inh | PMP22 txn prim | p53null 32C tox | S16 F2sN tox | others
O=C(COc1ccccc1)N1CCN(CC2CC3C=CC2C3)CC1 (stereo unspecified) | -2% | / | / | 3% | /
COc1ccc(NC(=O)Cn2c(=O)c3cccn3c3ccccc32)cc1Cl | 90% | -1% | ? | 16% | 12%
COc1ccc(C(=O)Nc2ccc(Cl)cc2C(=O)c2ccccc2)c(OC)c1 | 20% | -18% | -16% | 1% | 22%
CCOC(=O)c1ccc(NC(=O)Nc2cc3c(cc2N2CCCCC2)n(CC)c(=O)n3CC)cc1 | -12% | 2% | ? | 34% | -13%
O=C(COc1ccccc1[N+](=O)[O-])N1CCN(CCc2ccccn2)CC1 | -5% | 1% | -3% | -3% | 3%
Cc1c(Cl)cccc1NC(=O)c1oc2ccc(S(=O)(=O)N3CCC4(CC3)OCCO4)cc2c1C | 0% | 13µM* | 14µM* | 0% | ? | NLuc sat counter=-15%;NLuc Km counter=-3%;FLuc counter=-5%;S16 F2sN tox cnf=-24%;PMP22 txn cnf=?;PMP22 prot conf=15%
Cc1ccc2oc(=O)c(-c3nc4ccc(C)cc4[nH]3)cc2c1 | 20µM* | -9% | -10% | -29% | -8%
COc1ccc(NC(=O)CCc2nc(C3=CCN(Cc4cccc(Cl)c4)CC3)no2)cc1OC | 17% | 0% | -19% | 3% | -21%
Cc1cc(-n2c(/C=C/c3ccc(Br)s3)nc3ccccc3c2=O)ccc1Br | -1% | -9% | 3% | 13% | 0%
CCOc1ccc(N(C(C)C(=O)Nc2cc(Cl)ccc2OC)S(C)(=O)=O)cc1 (stereo unspecified) | 46% | 7.4µM* | ? | 12% | ?
CCc1ccccc1NC(=O)C(CC)Oc1ccccc1-c1nnc(-c2ccccc2)o1 (stereo unspecified) | 67% | -22% | ? | 35% | ?
CCc1ccc(OCC(=O)Nc2cc3oc4ccccc4c3cc2OC)cc1 | -22% | 1% | 6.4µM* | ? | 4% | NLuc sat counter=5%;NLuc Km counter=2%;FLuc counter=3%;S16 F2sN tox cnf=-13%;PMP22 txn cnf=18µM*;PMP22 prot conf=11%
CCCCNc1ccncc1S(=O)(=O)NC(=O)NC(C)C | 13% | / | / | -6% | /
COc1ccc(CN2CCN(c3ncnc4sc5c(c34)CCCC5)CC2)cc1F | 53% | -6% | 5.3µM* | 57% | ? | NLuc sat counter=-20%;NLuc Km counter=-2%;FLuc counter=-13%;S16 F2sN tox cnf=-23%;PMP22 txn cnf=?
CCCCNC(=O)c1cc(-c2cccnc2)nc2ccc(S(=O)(=O)NCCCC)cc12 | -2% | ? | ? | -9% | 25µM*
COc1ccc(NC(=O)CCn2cnc3onc(-c4ccc(F)cc4)c3c2=O)cc1OC | 0% | ? | 11µM* | 18% | ?
COC(=O)c1ccccc1NC(=O)c1cccn(Cc2cccc(Cl)c2)c1=O | 18% | -6% | ? | 11% | ?
COc1ccccc1NC(=O)Cn1c(=O)n(-c2cccc(Cl)c2)c(=O)c2sc3ccccc3c21 | ? | 1% | 10µM* | -4% | 1% | NLuc sat counter=-4%;NLuc Km counter=5%;FLuc counter=1%;S16 F2sN tox cnf=?;PMP22 txn cnf=6.5µM*;PMP22 prot conf=6.5µM*
CN(C)C(Cc1ccc(Cl)cc1)C(=O)c1ccccc1 (stereo unspecified) | -4%[1.84 µM] | / | / | / | /
COc1ccc(OCC(=O)N2CCN(C(C)C)CC2)cc1 | 7% | / | / | -3% | /
COc1ccc2nc(N3CCN(C(=O)CS(=O)(=O)c4ccc(C)cc4)CC3)sc2c1 | 85% | -7% | ? | 10µM* | ?
O=C(NCCSc1c(-c2ccc(F)cc2)[nH]c2ccccc12)c1ccc(S(=O)(=O)N2CCOCC2)cc1 | 13% | 15µM* | ? | 10% | ?
Cc1cccn2c(=O)cc(COc3cccc(NC(=O)COc4ccc(F)cc4)c3)nc12 | 13µM* | 13% | ? | 13µM* | ?
CCOC(=O)c1ccc(N2C(=O)c3n[nH]c(-c4cccs4)c3C2c2ccc(Cl)cc2Cl)cc1 (stereo unspecified) | 18µM* | ? | ? | ? | ?
